Data from PubChem BioAssay (NCATS).
Results filed as inconclusive are left out. Activity calls are given as the source filed them. The call rests on the fitted dose curve; in most records, active means well fitted inhibition curve with a large enough effect; inconclusive means small, poorly fitted or top-dose-only effect; inactive means flat fitted curve, though single readings scatter.

Assays:
[1] = test system: KB-3-1; test: Cytotoxic Profiling of Annotated Libraries Using Quantitative High-Throughput Screening (AID 1296008); conditions: Five cell lines viability, CellTiter-Glo ATP luminescence, 48-72 h; max response: hits give low values; on max response: on the % scale 0 is the no-effect control and ±100 the full control effect
How it was run: (§1)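 Cells exposed to compounds for 48 or 72 hr at 37 degrees Celsius. Viability read as ATP-coupled luminescence with CellTiter-Glo after 10 min at room temperature.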

[2] = test system: NIH3T3; test: as above; conditions: Five cell lines viability, CellTiter-Glo ATP luminescence, 48-72 h; max response: hits give low values
How it was run: as §1

[3] = test system: NIH3T3; test: qHTS assay to identify novel small-molecules to repurpose for Merkel cell carcinoma treatment (AID 1296009); conditions: MCC and control cell lines, CellTiter-Glo viability, 72 h; at 44.8 µM (top of the series) unless noted
How it was run: (§2)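 Cells were incubated with compound for 72 hr at 37 degree celsius before CellTiter-Glo addition. Luminescence was normalized with no-cell wells as full cytotoxicity and DMSO as baseline.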

[4] = test system: HEK293T; test: as above; conditions: MCC and control cell lines, CellTiter-Glo viability, 72 h; at 44.8 µM (top of the series) unless noted
How it was run: as §2

Measured: max response
Further: nearly all actives have a fitted effect of over 60% in size.

CC1(C)CC[C@]2(C(=O)O)CC[C@]3(C)C(=CCC4[C@@]5(C)CC[C@H](O[C@@H]6O[C@H](CO)[C@@H](O)[C@H](O)[C@H]6O[C@@H]6O[C@H](CO)[C@@H](O)[C@H](O)[C@H]6O)[C@@](C)(CO)C5CC[C@]43C)[C@@H]2C1 (some centres not stated)
inactive: [1] 8.35% | [2] | [3] inactive [at 17.4 µM]

CC(O)/C=C/C1(O)C(C)C(O[C@@H]2O[C@H](CO)[C@@H](O)[C@H](O)[C@H]2O)C(O)CC1(C)C (some centres not stated)
inactive: [1] -3.24% | [2] | [4] inactive [at 17.4 µM] | [3] inactive [at 17.4 µM]

CC(C)C[C@H](CC(=O)NO)C(=O)N[C@H](C(=O)N[C@@H](C)C(=O)NCCN)C(C)(C)C
inactive: [1] | [2] | [3] inactive [at 9.27 µM]

C=C(C)C1CCC2(C(=O)O[C@@H]3O[C@H](CO[C@@H]4O[C@H](CO)[C@@H](O)[C@H](O)[C@H]4O)[C@@H](O)[C@H](O[C@@H]4O[C@@H](C)[C@H](O)[C@@H](O)[C@H]4O)[C@H]3O)CCC3(C(=O)O)C(CCC4C5(C)CCC(O)C(C)(C)C5CCC43C)C12 (some centres not stated)
inactive: [1] | [2] | [4] inactive [at 9.27 µM] | [3] inactive [at 9.27 µM]

COc1ccc(CN2C(=O)C(=O)c3cc(S(=O)(=O)N4CCC[C@H]4COc4cccnc4)ccc32)cc1
inactive: all assays above

C=CC(C)(O)C(O)CC1C(C)(O)C(O)C(O)C2C(C)(C)CCCC21C (configuration not stated)
inactive: [1] -10.5% | [2] | [3]

CC1CCC2(OC1)OC1CC3C4CCC5C[C@@H](O[C@@H]6O[C@H](CO[C@@H]7OC[C@@H](O)[C@H](O)[C@H]7O)[C@H](O)[C@H](O)[C@H]6O)CC[C@]5(C)C4CC[C@]3(C)C1C2C (some centres not stated)
inactive: [1] 9.78% | [2] | [4] inactive [at 17.4 µM] | [3] inactive [at 17.4 µM]

CC(O)/C=C/C1OC(=O)CC1Nc1ccc(C(=O)O)cc1 (configuration not stated)
inactive: [1] 5.7% | [2] | [3]

C[C@H](Nc1ncnc2nc[nH]c12)c1cc2ccc(F)cc2nc1-c1ccccn1
inactive: [1] | [2] -0.749% | [4]

O=C1CCC(=O)N(O)CCCCCNC(=O)CCC(=O)N(O)CCOCCNC(=O)CCC(=O)N(O)CCCCCN1
inactive: [1] | [2] | [3] inactive [at 17.4 µM]

C=C1CCC2C(C)(COC(C)=O)CCCC2(C)C1CCC(C)CC(=O)O (configuration not stated)
inactive: [1] 8.96% | [2] | [4] | [3]

CC1=C(C(=O)O)/C(=C\CO[C@@H]2O[C@H](CO)[C@@H](O)[C@H](O)[C@H]2O)C(OC(=O)/C=C\c2ccc(O)cc2)C1 (some centres not stated)
inactive: [1] | [2] -21.6% | [4] inactive [at 17.4 µM]

OC[C@H]1O[C@@H](Oc2cc(O)c3c(c2)O[C@@H](c2ccc(O)cc2)[C@H](O)C3)[C@H](O)[C@@H](O)[C@@H]1O
inactive: [1] | [2] | [3] inactive [at 17.4 µM]

COc1cc2c3c(cc4ccccc4c3c1O)NC2=O
inactive: [1] | [2] | [3]

COc1ccc(CCO[C@@H]2CCCC[C@H]2N2CC[C@@H](O)C2)cc1OC
inactive: [1] 4.12% | [2] | [3]

O=S(=O)(Nc1ccccn1)c1ccc(N=Cc2c(O)[nH]c3ccc4ncsc4c23)cc1
inactive: [1] -4.18% | [2] | [3] inactive [at 9.27 µM]

CC1(C)CC[C@]2(C(=O)O[C@@H]3O[C@H](CO)[C@@H](O)[C@H](O)[C@H]3O)CC[C@]3(C)C(=CCC4[C@@]5(C)CC[C@H](O[C@@H]6O[C@H](C(=O)O)[C@@H](O)[C@H](O[C@@H]7O[C@H](CO)[C@H](O)[C@H](O)[C@H]7O)[C@H]6O)C(C)(C)C5CC[C@]43C)C2C1 (some centres not stated)
inactive: [1] 3.29% | [2] | [3] inactive [at 9.27 µM]

c1cc(OCCCN2CCCCC2)ccc1CN1CCCCC1
inactive: [1] -5.63% | [2] | [3]

CC1CCN(C(=O)CC#N)CC1N(C)c1ncnc2[nH]ccc12 (configuration not stated)
inactive: [1] | [4]

CC(=O)C=C=C1C(C)(C)CC(O[C@@H]2O[C@H](CO)[C@@H](O)[C@H](O)[C@H]2O)CC1(C)O (some centres not stated)
inactive: [1] 0.592% | [2] 4.66% | [4]

CC(C)/C=C1\NC(=O)C(C(C)C)n2c1nc1c(c2=O)C=CC=CO1 (configuration not stated)
inactive: [1] 4.42% | [2] | [3]

CN(C)CC1CCOC1(c1ccccc1)c1ccccc1 (configuration not stated)
inactive: [1] 5.01% | [2] | [3] inactive [at 17.4 µM]

CC(=O)N[C@@H](C(=O)O[C@H]1CCC(C)(C)[C@@H]2CCC3=C(COC3=O)[C@@]12C)C(C)C
inactive: [1] -11.9% | [2] | [3]

C[C@@H]1O[C@@H](O[C@H]2[C@H](OC(=O)[C@]34CCC(C)(C)C[C@H]3C3=CCC5[C@@]6(C)C[C@H](O)[C@H](O[C@@H]7O[C@H](CO)[C@@H](O)[C@H](O)[C@H]7O)[C@@](C)(CO)C6[C@H](O)C[C@@]5(C)[C@]3(C)C[C@H]4O)OC[C@H](O)[C@@H]2O)[C@H](O)[C@H](O)[C@H]1O[C@@H]1OC[C@@H](O)[C@H](O[C@H]2OC[C@](O)(CO)[C@H]2O)[C@H]1O (some centres not stated)
inactive: [1] 3.95% | [2] | [3] inactive [at 9.27 µM]

CC1CC2OC3(OC2C(C)(C)O)C1C1(C)CCC24CC25CCC(O[C@@H]2OC[C@@H](O)[C@H](O)[C@H]2O)C(C)(C)C5CC=C4C1(C)C3O (some centres not stated)
inactive: [1] 5.34% | [2] 0.0478% | [4] inactive [at 17.4 µM]

Cc1c2cc(c(C(=O)O)c1C)OC1OC(C(O)C(O)C1O)C(O)C(O)C1OC(O2)C(O)C(O)C1O (configuration not stated)
inactive: [1] | [2] | [3] inactive [at 17.4 µM]

O=C(O)c1ccccc1NC(=O)N1CCC(c2ccccc2C(F)(F)F)CC1
inactive: [1] -2.67% | [2] | [4] | [3]

COc1cc(Nc2nc3ccccc3nc2NS(=O)(=O)c2ccc(NC(=O)c3ccc(OC)c(C)c3)cc2)cc(OC)c1
inactive: [1] | [2] | [3]

C[C@@]1(O)[C@H](O)[C@@H](CO)O[C@H]1n1ccc(N)nc1=O
inactive: [1] | [4]

CC1CC(O)C2(OC1=O)OC1C(O)C3C4CCC5CC(OC6OC(CO)C(O)C(O)C6OC6OC(C)C(O)C(O)C6O)CCC5(C)C4CCC3(C)C1C2C (configuration not stated)
inactive: [1] | [2] | [4] inactive [at 17.4 µM] | [3] inactive [at 17.4 µM]

COC(=O)C12CCC(C)C(C)C1C1=CCC3C4(C)CCC(OC(C)=O)C(C)(C)C4CCC3(C)C1(C)CC2 (configuration not stated)
inactive: [1] 5.8% | [2] | [3] inactive [at 17.4 µM]

C[C@]12C[C@@H](O)[C@@H]3C[C@@]1(O[C@@H]1O[C@H](CO)[C@@H](O)[C@H](O)[C@H]1O)[C@]3(COC(=O)c1ccccc1)C(=O)O2
inactive: [1] 4.54% | [2] | [4] inactive [at 17.4 µM] | [3] inactive [at 17.4 µM]

C[C@H](NC(c1cccc2[nH]c(=O)c(=O)[nH]c12)P(=O)(O)O)c1ccc(Br)cc1 (some centres not stated)
inactive: [1] | [2] | [3]

CC(NC(=O)C(O)C(C)C)C(=O)NC1C(=O)N(C)CCc2ccccc21 (configuration not stated)
inactive: all assays above

C=C(C(=O)OC)C1C(O)CC2(C)C(=O)CCC(O)(CO)C2C1O (configuration not stated)
inactive: [1] -0.746% | [2] | [3]

COc1ccc(C2(O)c3ccccc3NC(=O)C2O)cc1 (configuration not stated)
inactive: [1] | [2] | [3]

CC(C)=CCC[C@](C)(O)[C@H]1CC[C@]2(C)[C@@H]1[C@H](O)CC1[C@@]3(C)CC[C@H](O)C(C)(C)[C@@H]3[C@@H](O[C@@H]3O[C@H](CO)[C@@H](O)[C@H](O)[C@H]3O[C@@H]3O[C@H](CO)[C@@H](O)[C@H](O)[C@H]3O)C[C@]12C (some centres not stated)
inactive: [1] 3.39% | [2] | [3] inactive [at 17.4 µM]

C[C@H](C(=O)NC1CCCC1)N(C(=O)Cn1nnc(-c2ccc3c(c2)OCO3)n1)C1CCCCC1
inactive: [1] 5.01% | [2] | [3]

C=C1C(=O)O[C@H](CCC)[C@H]1C(=O)O
inactive: [1] 2.02% | [2] | [3]

Nc1nc2c(ncn2[C@@H]2O[C@H](CO)[C@@H](O)[C@H]2O)c(=O)[nH]1
inactive: [1] 4.1% | [2] | [3]
